Measurements as given in PubChem BioAssay (NCATS).
Records with an inconclusive call do not appear. Where a call stands in place of a potency, no number is given. Active and inactive are the calls of the source. Calls follow the shape of the dose curve; as a rule, active = well fitted curve in the direction sought with a large enough effect; inconclusive = small, poorly fitted or top-dose-only effect, or another doubt; inactive = no such curve, though single readings can be large; an effect the other way counts as inactive or inconclusive.

Molecular target: Aldehyde dehydrogenase, mitochondrial (Homo sapiens) (UniProt P05091)
Assay: qHTS for Inhibitors of the Aldehyde Dehydrogenase Family (ALDH2) Primary screen (AID 2061308); also: nearly all actives have a fitted effect of over 55% in size
Settings: ALDH2 enzyme inhibition qHTS, 1536-well; series mostly up to 56 µM

Row | SMILES | Potency
1 | N#Cc1cccc(S(=O)(=O)Nc2cnccc2C(=O)Nc2nc(-c3ccccc3)cs2)c1 | inactive
2 | Cc1ccnc(NC(=S)NC2CCCN(c3cccc(C(F)(F)F)c3)C2)c1 (stereo not given) | inactive
3 | Cc1ccc(OCCn2c(CCNC(=O)Cc3cccc(F)c3)nc3ccccc32)cc1 | inactive
4 | COc1ccccc1CNC(=O)Nc1nnc(-c2ccncc2)s1 | inactive
5 | Cc1nnc2sc(-c3cccc(NC(=O)c4ccc(-c5cccc(Cl)c5)o4)c3)nn12 | inactive
6 | O=C(Nc1nnc(-c2ccco2)o1)c1ccc(Cl)c(Cl)c1 | inactive
7 | CC(C)c1nc2c(cnn2C)c(=O)n1N | inactive
8 | Cc1cnc(-c2ccccc2C(C)C)nc1NCC1CCN(C)CC1 | inactive
9 | COc1cc([C@H]2O[C@H](c3cc(OC)c4c(c3)OCO4)[C@H](C)[C@H]2C)cc(OC)c1OC | inactive
10 | CCOc1ccc(NC(=O)Nc2ccc(-c3nc4ccccc4[nH]3)cc2)cc1 | inactive
11 | N#Cc1ccccc1S(=O)(=O)N1CCN(S(=O)(=O)c2ccc3c(c2)OCCO3)CC1 | inactive
12 | Cc1c(P(=S)(c2ccccc2)c2ccccc2)[n+]2ccccc2n1CCc1ccccc1 | inactive
13 | Cc1ccc(OCCn2c(CCNC(=O)c3ccco3)nc3ccccc32)cc1 | inactive
14 | O=C1CCc2cc(S(=O)(=O)Nc3ccc(F)cc3)ccc2N1 | inactive
15 | COc1ccccc1NC(=O)c1cc(-c2ccc(C)c(C)c2)nc2ccccc12 | inactive
16 | C[C@H]1CC[C@@]2(OC1)O[C@H]1CC3[C@@H]4CC[C@@H]5C[C@@H](O[C@@H]6O[C@H](CO)[C@@H](O[C@@H]7O[C@H](CO[C@@H]8OC[C@@H](O)[C@H](O)[C@H]8O)[C@@H](O[C@@H]8O[C@H](CO)[C@H](O)[C@H](O)[C@H]8O)[C@H](O)[C@H]7O)[C@H](O)[C@H]6O)CC[C@]5(C)C4CC[C@]3(C)[C@H]1[C@@H]2C (stereo not given in full) | inactive
17 | COc1ccc(CCC(=O)NCCc2nc3ccccc3n2CCOc2ccc(C)cc2)cc1 | inactive
18 | O=Cc1ccc(N2CCN(S(=O)(=O)c3ccc4c(c3)CC(=O)N4)CC2)cc1 | inactive
19 | Cc1cnc(-c2ccccc2C(F)F)nc1NCC1CN(c2cnccn2)C1 | inactive
20 | O=C(Nc1ncc([S+](=O)([O-])N2CCOCC2)s1)c1cccc(Br)c1 | inactive

Row | SMILES | Potency
21 | Cc1cc2c(s1)c1cnn(Cc3ccc(S(C)(=O)=O)cc3)c(=O)c1n2C | inactive
22 | COc1cc(O)c(C(CC(=O)N2CCCC(C)C2)c2ccc(OC)c(OC)c2)c(OC)c1 (stereo not given) | inactive
23 | Cc1ccc(-c2cc(C(=O)Nc3ccc(S(=O)(=O)NCc4nccs4)cc3)c3ccccc3n2)cc1C | inactive
24 | O=C(OCC#CCSc1nnc(-c2ccccc2)o1)c1ccc(F)cc1 | inactive
25 | COc1cccc(C2=Nn3c(nnc3-c3ccc(OC)c(OC)c3)SC2)c1 | inactive
26 | CCC(C)/C=C(C)/C=C/C1=CC2=CC(=O)C(C)(O)C(OC(C)=O)C2CO1 (stereo not given) | inactive
27 | Cc1cnc(-c2ccccc2C(C)C)nc1NCC1CCN(c2cccnc2)CC1 | inactive
28 | COc1ccc(C2Nc3ccccc3C(=O)N2Cc2ccco2)cc1COc1c(C)cc(NC(C)=O)cc1C (stereo not given) | inactive
29 | COc1ccc2[nH]c(=O)c3c(c2c1)OC(C)(C)C=C3 | inactive
30 | CC(C)(C)c1ccc(-c2csc(N3CCC(C(N)=O)CC3)n2)cc1 | inactive
31 | Cc1ccc(NC(=O)Nc2nnc(-c3ccncc3)s2)cc1C | inactive
32 | COc1cccc(C2c3c(ncn(-c4ccc(C#N)cc4)c3=N)Oc3ccc4ccccc4c32)c1 (stereo not given) | inactive
33 | O=C(Cc1nnc(-c2cc3ccccc3[nH]2)o1)Nc1cc(C(F)(F)F)ccc1Cl | inactive
34 | CC(=O)Nc1ccc(CNc2ncnc3ccc(-c4c(C)noc4C)cc23)cc1 | inactive
35 | COc1cc(O)c(C(CC(=O)N2CC(C)CC(C)C2)c2ccc3c(c2)OCCO3)c(OC)c1 (stereo not given) | inactive
36 | CN(Cc1nccs1)S(=O)(=O)c1ccc(Nc2nc(-c3ccccc3)cs2)cc1 | inactive
37 | O=C(Nc1ccc(F)c(C(F)(F)F)c1)Nc1nnc(-c2cccnc2)s1 | inactive
38 | O=C1CCCC2=C1C(c1cccnc1)N=C(Nc1nc3ccccc3o1)N2 (stereo not given) | inactive
39 | COc1cccc(-c2nnc3n2N=C(c2ccc(OC)cc2OC)CS3)c1 | inactive
40 | COc1ccccc1NS(=O)(=O)c1ccc2c(c1)CCC(=O)N2 | inactive

Molecular target: Retinaldehyde dehydrogenase 3 (Homo sapiens) (UniProt P47895)
Assay: qHTS for Inhibitors of the Aldehyde Dehydrogenase Family (ALDH1A3) Primary screen (AID 2061315)
Settings: ALDH inhibition qHTS; series mostly up to 56 µM

Row | SMILES | Potency
41 | N#Cc1cccc(S(=O)(=O)Nc2cnccc2C(=O)Nc2nc(-c3ccccc3)cs2)c1 | inactive
42 | Cc1ccnc(NC(=S)NC2CCCN(c3cccc(C(F)(F)F)c3)C2)c1 (stereo not given) | inactive
43 | Cc1ccc(OCCn2c(CCNC(=O)Cc3cccc(F)c3)nc3ccccc32)cc1 | inactive
44 | COc1ccccc1CNC(=O)Nc1nnc(-c2ccncc2)s1 | inactive
45 | Cc1nnc2sc(-c3cccc(NC(=O)c4ccc(-c5cccc(Cl)c5)o4)c3)nn12 | inactive
46 | O=C(Nc1nnc(-c2ccco2)o1)c1ccc(Cl)c(Cl)c1 | inactive
47 | CC(C)c1nc2c(cnn2C)c(=O)n1N | inactive
48 | Cc1cnc(-c2ccccc2C(C)C)nc1NCC1CCN(C)CC1 | inactive
49 | COc1cc([C@H]2O[C@H](c3cc(OC)c4c(c3)OCO4)[C@H](C)[C@H]2C)cc(OC)c1OC | inactive
50 | CCOc1ccc(NC(=O)Nc2ccc(-c3nc4ccccc4[nH]3)cc2)cc1 | inactive
51 | N#Cc1ccccc1S(=O)(=O)N1CCN(S(=O)(=O)c2ccc3c(c2)OCCO3)CC1 | inactive
52 | Cc1c(P(=S)(c2ccccc2)c2ccccc2)[n+]2ccccc2n1CCc1ccccc1 | inactive
53 | Cc1ccc(OCCn2c(CCNC(=O)c3ccco3)nc3ccccc32)cc1 | inactive
54 | O=C1CCc2cc(S(=O)(=O)Nc3ccc(F)cc3)ccc2N1 | inactive
55 | COc1ccccc1NC(=O)c1cc(-c2ccc(C)c(C)c2)nc2ccccc12 | inactive
56 | C[C@H]1CC[C@@]2(OC1)O[C@H]1CC3[C@@H]4CC[C@@H]5C[C@@H](O[C@@H]6O[C@H](CO)[C@@H](O[C@@H]7O[C@H](CO[C@@H]8OC[C@@H](O)[C@H](O)[C@H]8O)[C@@H](O[C@@H]8O[C@H](CO)[C@H](O)[C@H](O)[C@H]8O)[C@H](O)[C@H]7O)[C@H](O)[C@H]6O)CC[C@]5(C)C4CC[C@]3(C)[C@H]1[C@@H]2C (stereo not given in full) | inactive
57 | COc1ccc(CCC(=O)NCCc2nc3ccccc3n2CCOc2ccc(C)cc2)cc1 | inactive
58 | O=Cc1ccc(N2CCN(S(=O)(=O)c3ccc4c(c3)CC(=O)N4)CC2)cc1 | inactive
59 | Cc1cnc(-c2ccccc2C(F)F)nc1NCC1CN(c2cnccn2)C1 | inactive
60 | O=C(Nc1ncc([S+](=O)([O-])N2CCOCC2)s1)c1cccc(Br)c1 | inactive

Row | SMILES | Potency
61 | Cc1cc2c(s1)c1cnn(Cc3ccc(S(C)(=O)=O)cc3)c(=O)c1n2C | inactive
62 | COc1cc(O)c(C(CC(=O)N2CCCC(C)C2)c2ccc(OC)c(OC)c2)c(OC)c1 (stereo not given) | inactive
63 | Cc1ccc(-c2cc(C(=O)Nc3ccc(S(=O)(=O)NCc4nccs4)cc3)c3ccccc3n2)cc1C | inactive
64 | O=C(OCC#CCSc1nnc(-c2ccccc2)o1)c1ccc(F)cc1 | inactive
65 | COc1cccc(C2=Nn3c(nnc3-c3ccc(OC)c(OC)c3)SC2)c1 | inactive
66 | CCC(C)/C=C(C)/C=C/C1=CC2=CC(=O)C(C)(O)C(OC(C)=O)C2CO1 (stereo not given) | inactive
67 | Cc1cnc(-c2ccccc2C(C)C)nc1NCC1CCN(c2cccnc2)CC1 | inactive
68 | COc1ccc(C2Nc3ccccc3C(=O)N2Cc2ccco2)cc1COc1c(C)cc(NC(C)=O)cc1C (stereo not given) | inactive
69 | COc1ccc2[nH]c(=O)c3c(c2c1)OC(C)(C)C=C3 | inactive
70 | CC(C)(C)c1ccc(-c2csc(N3CCC(C(N)=O)CC3)n2)cc1 | inactive
71 | Cc1ccc(NC(=O)Nc2nnc(-c3ccncc3)s2)cc1C | inactive
72 | COc1cccc(C2c3c(ncn(-c4ccc(C#N)cc4)c3=N)Oc3ccc4ccccc4c32)c1 (stereo not given) | inactive
73 | O=C(Cc1nnc(-c2cc3ccccc3[nH]2)o1)Nc1cc(C(F)(F)F)ccc1Cl | inactive
74 | CC(=O)Nc1ccc(CNc2ncnc3ccc(-c4c(C)noc4C)cc23)cc1 | inactive
75 | COc1cc(O)c(C(CC(=O)N2CC(C)CC(C)C2)c2ccc3c(c2)OCCO3)c(OC)c1 (stereo not given) | inactive
76 | CN(Cc1nccs1)S(=O)(=O)c1ccc(Nc2nc(-c3ccccc3)cs2)cc1 | inactive
77 | O=C(Nc1ccc(F)c(C(F)(F)F)c1)Nc1nnc(-c2cccnc2)s1 | inactive
78 | O=C1CCCC2=C1C(c1cccnc1)N=C(Nc1nc3ccccc3o1)N2 (stereo not given) | inactive
79 | COc1cccc(-c2nnc3n2N=C(c2ccc(OC)cc2OC)CS3)c1 | inactive
80 | COc1ccccc1NS(=O)(=O)c1ccc2c(c1)CCC(=O)N2 | inactive
